± gives the standard deviation.
Experiments:
Settings in all cases: modulator concentration 10 µM
[1] = system: RAW-Dual (murine macrophage reporter line); assay: NF-kB reporter (SEAP) activity fold change vs agonist alone; higher = enhanced NF-kB activity
Method in brief: (§1)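 Overnight stimulation with a PRR agonist followed pre-incubation for 1 hour at 37 °C with compound at 10 μM final. This was done in RAW-Dual murine macrophage reporter cells seeded at 50 000 per well in 384-well plates. NF-κB (SEAP, QUANTI-Blue absorbance at 620 nm) and IRF (Lucia luciferase, QUANTI-Luc luminescence) were read from the supernatant. Each reporter's fold change relative to the mean agonist-only control on the same plate was averaged over replicate plates.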

[2] = system: RAW-Dual (murine macrophage reporter line); assay: IRF reporter (Lucia luciferase) activity fold change vs agonist alone; higher = enhanced IRF activity
Method in brief: as §1

[3] = system: RAW-Dual (murine macrophage reporter line); assay: viability score (confluency relative to resting cells, overnight) (fraction); higher = more viable, active = viable (0.7 or more)
Method in brief: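 Overnight exposure to 10 μM final compound was carried out on RAW-Dual macrophages in 384-well plates. IncuCyte software generated two confluency masks over all wells imaged with IncuCyte. The viability score gives confluency in relation to resting cells. A compound met the cutoff if each mask exceeded 70% of resting cells.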

[4] = agonist: CpG ODN 1826 0.5 ug/mL

Row | Structure (SMILES) | NF-kB reporter [1, 4] | NF-kB reporter ([1]; agonist: LPS 0.1 ug/mL) | NF-kB reporter ([1]; agonist: MPLA […]) | IRF reporter ([2]; agonist: 3'3'-cGAMP 10 ug/mL) | IRF reporter ([2]; agonist: LPS 0.1 ug/mL) | IRF reporter ([2]; agonist: MPLA […]) | viability score [3]
1 | Cc1cccc(OCCCSc2nc3ccccc3[nH]2)c1 | 0.919 ± 0.076 | 0.973 ± 0.11 | 1.14 ± 0.11 | 0.671 ± 0.021 | 1.28 ± 0.21 | 1.39 ± 0.24 | 0.949 (active)
2 | COc1ccc(Br)cc1S(=O)(=O)NCc1ccccc1 | 1.23 ± 0.3 | 0.932 ± 0.054 | 1.06 ± 0.11 | 1.18 ± 0.046 | 1.19 ± 0.13 | 1.21 ± 0.16 | 0.928 (active)
3 | CCCCCCOc1ccc(OC(=O)c2ccc(OC)cc2)cc1 | 0.826 ± 0.073 | 0.856 ± 0.072 | 0.913 ± 0.089 | 0.95 ± 0.037 | 1.37 ± 0.21 | 1.62 ± 0.26 | 1.04 (active)
4 | O=C(NC12CC3CC(CC(C3)C1)C2)N1CCOCC1 | 0.95 ± 0.16 | 1.02 ± 0.084 | 0.989 ± 0.12 | 0.993 ± 0.027 | 1.22 ± 0.21 | 1.32 ± 0.17 | 0.967 (active)
5 | Cl.O=C1NCC2(CCN(CCc3ccccc3)CC2)O1 | 0.582 ± 0.028 | 0.641 ± 0.054 | 0.798 ± 0.082 | 0.672 ± 0.042 | 1.54 ± 0.26 | 1.78 ± 0.51 | 0.816 (active)
6 | CC(C)(C(=O)c1cccnc1)c1cccnc1 [Prestw-904] | 1.05 ± 0.092 | 0.894 ± 0.073 | 0.939 ± 0.057 | 0.995 ± 0.054 | 0.956 ± 0.12 | 0.901 ± 0.23 | 0.997 (active)
7 | CC(C)c1c(C(=O)Nc2ccccc2)c(-c2ccccc2)c(-c2ccc(F)cc2)n1CC[C@@H](O)C[C@@H](O)CC(=O)O [Prestw-1232] | 1.63 ± 0.21 | 1.05 ± 0.11 | 1.16 ± 0.033 | 0.893 ± 0.036 | 0.928 ± 0.068 | 1.13 ± 0.12 | 0.995 (active)
8 | CC1(C)OC(=O)C=CC2(C)C1CC(O)C1(C)C2CCC2(C)C(c3ccoc3)OC(=O)C3OC321 (stereo unspecified) | 1.29 ± 0.35 | 1.1 ± 0.11 | 1.06 ± 0.14 | 0.944 ± 0.032 | 1.22 ± 0.15 | 1.24 ± 0.17 | 0.99 (active)
9 | O=C1CCc2cc(OCCCCc3nnnn3C3CCCCC3)ccc2N1 | 1.52 ± 0.27 | 1.24 ± 0.38 | 1.18 ± 0.2 | 1.01 ± 0.043 | 1.32 ± 0.2 | 1.32 ± 0.12 | 0.991 (active)
10 | COc1ccc(CCNCC(O)COc2cccc(C)c2)cc1OC.Cl (stereo unspecified) | 0.68 ± 0.16 | 1.15 ± 0.057 | 1.06 ± 0.099 | 0.824 ± 0.029 | 1.19 ± 0.14 | 1.43 ± 0.25 | 0.985 (active)
11 | O=C1CCCN1c1ccc(Cn2cc(-c3nc(-c4ccc(F)cc4)no3)ccc2=O)cc1 | 0.981 ± 0.15 | 1.06 ± 0.086 | 1.01 ± 0.086 | 1.02 ± 0.053 | 1.04 ± 0.066 | 1.16 ± 0.15 | 1.01 (active)
12 | Cn1nc(CNS(=O)(=O)c2cccc(C(F)(F)F)c2)c2c1CCCC2 | 0.981 ± 0.052 | 0.98 ± 0.092 | 1.21 ± 0.13 | 0.987 ± 0.085 | 1.06 ± 0.15 | 1.05 ± 0.27 | 0.926 (active)
13 | CC(=O)N1CCC(C(=O)N2CCOCC2CN(C)C)CC1.O=CO (stereo unspecified) | 0.979 ± 0.11 | 1.08 ± 0.17 | 0.924 ± 0.064 | 0.992 ± 0.08 | 1.13 ± 0.089 | 1.06 ± 0.082 | 0.992 (active)

Source: the supplement of paper PMC10646978
